This is an account of results in PubChem BioAssay.

As usually defined, the inhibition is the percentage by which the read-out fell short of the control.

Each structure is given as a SMILES string. Activity calls are given as the source filed them. No rule for the calls is given here.

Chain of Pantothenate synthetase (Mycobacterium tuberculosis (strain ATCC 25618 / H37Rv)) (P9WIL5 whole entry, looked up): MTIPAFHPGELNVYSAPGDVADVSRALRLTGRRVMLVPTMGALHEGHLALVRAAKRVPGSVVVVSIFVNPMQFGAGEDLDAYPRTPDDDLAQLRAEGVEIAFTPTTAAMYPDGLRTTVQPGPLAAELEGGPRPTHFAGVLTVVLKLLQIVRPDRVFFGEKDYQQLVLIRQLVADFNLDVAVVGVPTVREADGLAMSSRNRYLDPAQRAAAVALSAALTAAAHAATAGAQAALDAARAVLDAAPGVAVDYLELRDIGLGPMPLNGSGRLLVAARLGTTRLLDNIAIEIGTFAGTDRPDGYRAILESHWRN

This experiment concerns the target Pantothenate synthetase (Mycobacterium tuberculosis (strain ATCC 25618 / H37Rv)) (UniProt P9WIL5). Kind of experiment: Recombinant Mtb pantothenate synthetase (PanC) inhibitors, coupled enzyme, confirmatory (AID 375).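 Also: 0% = full reaction with vehicle and 100% = no enzyme background.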 To be noted: coupled enzyme assay; at 10 µM, active compounds read high.
Regarding `Nc1sccc1C(=O)c1ccc(Cl)cc1`, the inhibition is 0% (inactive).

For the molecule `CCC(C)(C)n1nnnc1C(c1ccc(OC)c(OC)c1)N1CCN(c2ccc(F)cc2)CC1` (stereo not given), the inhibition is 0% (inactive).

As to `COc1ccccc1C(=O)NCCc1nc2ccccc2n1C`, the inhibition is 1% (inactive).

`COc1ccc(C2C3=C(OC(C)=O)c4ccccc4C3=Nc3c2c(=O)n(C)c(=O)n3C)cc1` (stereo not given): the inhibition was 2% (inactive).

Turning to `CCOC(=O)c1ccc(NC(=O)CCc2c(C)nc3ncnn3c2C)cc1`, the inhibition is 1% (inactive).

On to `O=C1CCCCCC1C1(O)C(=O)Nc2ccccc21` (stereo not given), for which the inhibition was 7% (inactive).

For the molecule `Cc1cc(S(=O)(=O)N2CCN(c3ccccc3C)CC2)ccc1F`, the inhibition was 5% (inactive).

Take `CC(=O)Nc1ccc(S(=O)(=O)N2CCN(Cc3ccncc3)CC2)cc1`: the inhibition was 8% (inactive).

On to `CCCCCC(=O)N1CC2(CC)CN(C(=O)CCCCC)CC(CC)(C1)C2=O`, for which the inhibition is 4% (inactive).

For `COc1cc(NC(=O)c2nccnc2C(=O)O)cc(OC)c1`, the inhibition was 5% (inactive).

Take `COc1cccc(-c2cc(C(F)(F)F)n3ncc(C(=O)O)c3n2)c1`: the inhibition was 0% (inactive).

As to `Cc1cc(NC(=O)CS(=O)(=O)c2cn(Cc3cccc(F)c3)c3ccccc23)no1`, the inhibition was 4% (inactive).

Take `CCCCC(O)(C(NC=O)C(=O)OC)C(F)(F)F` (stereo not given): the inhibition is 2% (inactive).

Consider `Cc1oc(-c2ccccc2F)nc1CS(=O)(=O)CC(=O)NCc1ccco1`, for which the inhibition was 0% (inactive).

Consider `CCOc1ccc(N2C(=O)CC(N3CC(C)OC(C)C3)C2=O)cc1` (stereo not given), for which the inhibition was 0% (inactive).

As to `COC(=O)c1ccc(C2CC(=O)Nc3cc(OC)c(OC)c(OC)c32)cc1` (stereo not given), the inhibition is 0% (inactive).

With `COC(=O)C(CC(C)C)NC(=O)CSc1nc(-c2ccccc2)c(C#N)c(=O)[nH]1` (stereo not given), the inhibition is 0% (inactive).

Regarding `COC(=O)c1cc(=O)n(Cc2ccc3c(c2)OCO3)c(=Nc2ccccc2)s1`, the inhibition was 7% (inactive).

As to `O=C(NC1CCc2ccccc21)C1CCN(S(=O)(=O)c2ccc(-n3cnnn3)cc2)CC1` (stereo not given), the inhibition was 10% (inactive).

For `Cc1c(Cc2ccccc2)sc(N)c1C(N)=O`, the inhibition was 0% (inactive).

As to `O=C1C(c2ccncc2)=C(O)c2ccccc21`, the inhibition was 0% (inactive).

Turning to `CCN1C(=O)/C(=C2\C=Cc3ccccc3N2CC)OC1=S`, the inhibition is 11% (inactive).

Consider `COc1cc(C2C(C#N)=C(C)NC3=C2C(=O)CC(C)(C)C3)ccc1O` (stereo not given), for which the inhibition was 0% (inactive).

On to `COCCCNC(=O)Cn1cc2c(n1)CCC(C)C2` (stereo not given), for which the inhibition was 3% (inactive).

Take `O=C(Nc1ccc2snnc2c1)N1CCSCC1`: the inhibition is 0% (inactive).

For `COc1ccc(OC)c(NC(=O)CSc2nnc(Cc3cccn3C)n2-c2ccc(F)cc2)c1`, the inhibition was 0% (inactive).

`CC(=O)n1nc(-c2ccco2)nc1SCc1ccccc1`: the inhibition is 0% (inactive).

As to `CCC(C)c1ccc(NC(=O)C2CC2)cc1` (stereo not given), the inhibition is 0% (inactive).

For `CCNc1ccc(S(=O)(=O)C(F)(F)F)cc1NC(=O)C12CCC(CC1)C2`, the inhibition was 0% (inactive).

Turning to `COc1cc([C@@H]2[C@H]3CN(C)CC=C3C(C#N)=C(N)C2(C#N)C#N)cc2c1OCO2`, the inhibition was 0% (inactive).

As for `CCOC(=O)c1cccc(NC(=O)CSc2nc3ccccc3c(=O)n2CC)c1`, the inhibition is 0% (inactive).

For the molecule `COc1cc(Nc2cc(C)nc3ncnn23)cc(OC)c1OC`, the inhibition is 0% (inactive).

`COC(=O)c1ccc(NC2(C#N)C(=O)Nc3ccccc32)cc1` (stereo not given): the inhibition was 0% (inactive).

`Cc1cc(C(=O)CSc2nc3ccccc3n2CCC#N)c(C)n1Cc1cccs1`: the inhibition was 0% (inactive).

With `CCOC(=O)CCCOC(=O)c1ccc(S(=O)(=O)N(C)C)cc1`, the inhibition is 0% (inactive).

For `COc1ccc(C(=O)Cn2nnc(-c3cccs3)n2)cc1`, the inhibition is 0% (inactive).

With `CC(NC(=O)c1ccco1)c1ccc2c(c1)OCCO2` (stereo not given), the inhibition was 0% (inactive).

`C/C=C/c1ccc(OCCn2cncn2)c(OC)c1`: the inhibition is 0% (inactive).

With `CC(C)COC(=O)C1[C@H]2C(=O)N(Cc3cccs3)C[C@]23C=C[C@H]1O3` (stereo not given in full), the inhibition was 1% (inactive).

Regarding `COc1ccc(CCN2C(=O)CC(N3CCOCC3)C2=O)cc1` (stereo not given), the inhibition is 0% (inactive).
